Laboratory results as given in paper PMC11006913.

biological target: ALX3 (Homo sapiens, UniProt O95076 139-225, N203S); assay: PBM; 200 nM protein, PBS; settings: dsDNA, one strand shown
Sequence (O95076 139-225 N203S): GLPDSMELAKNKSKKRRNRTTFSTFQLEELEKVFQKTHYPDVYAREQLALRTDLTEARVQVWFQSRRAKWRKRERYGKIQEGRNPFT

Sequence	binding signal
GCCGCAGC	7.75 upbm affinity estimate (log intensity, higher = more binding, comparable within an allelic series)
CGAGCGAC	7.82 upbm affinity estimate (log intensity, higher = more binding, comparable within an allelic series)
GACCCAGC	7.8 upbm affinity estimate (log intensity, higher = more binding, comparable within an allelic series)

biological target: HOXA2 (Homo sapiens, UniProt O43364 129-215); assay: PBM; 200 nM protein, PBS; settings: dsDNA, one strand shown
Sequence (O43364 129-215): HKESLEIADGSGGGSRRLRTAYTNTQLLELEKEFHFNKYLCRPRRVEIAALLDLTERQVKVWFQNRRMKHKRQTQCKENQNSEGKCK

Sequence	binding signal
CACGGGGG	7.04 upbm affinity estimate (log intensity, higher = more binding, comparable within an allelic series)
CCCCTCGG	7.11 upbm affinity estimate (log intensity, higher = more binding, comparable within an allelic series)
GCCAGGGC	6.74 upbm affinity estimate (log intensity, higher = more binding, comparable within an allelic series)
CCATTAAC	12 upbm affinity estimate (log intensity, higher = more binding, comparable within an allelic series)

biological target: VAX1 (Homo sapiens, UniProt Q5SQQ9 86-172, K157R); assay: PBM; 200 nM protein, PBS; settings: dsDNA, one strand shown
Sequence (Q5SQQ9 86-172 K157R): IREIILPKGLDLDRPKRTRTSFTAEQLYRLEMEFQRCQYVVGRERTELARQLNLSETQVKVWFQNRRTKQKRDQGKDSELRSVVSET

Sequence	binding signal
CACGGGGG	7.08 upbm affinity estimate (log intensity, higher = more binding, comparable within an allelic series)
CCGGGAGG	7.11 upbm affinity estimate (log intensity, higher = more binding, comparable within an allelic series)
GGGGTACC	7.1 upbm affinity estimate (log intensity, higher = more binding, comparable within an allelic series)
CGAGCGAC	7.05 upbm affinity estimate (log intensity, higher = more binding, comparable within an allelic series)
CCCCTCGG	7.1 upbm affinity estimate (log intensity, higher = more binding, comparable within an allelic series)
GCCAGGGC	7.15 upbm affinity estimate (log intensity, higher = more binding, comparable within an allelic series)
CAAGGCCC	6.96 upbm affinity estimate (log intensity, higher = more binding, comparable within an allelic series)

biological target: HOXB6 (Homo sapiens, UniProt P17509 132-218); assay: PBM; 200 nM protein, PBS; settings: dsDNA, one strand shown
Sequence (P17509 132-218): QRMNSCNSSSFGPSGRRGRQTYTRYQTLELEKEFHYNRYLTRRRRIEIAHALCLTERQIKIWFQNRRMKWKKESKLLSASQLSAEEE

Sequence	binding signal
GGGGTACC	9.04 upbm affinity estimate (log intensity, higher = more binding, comparable within an allelic series)
GCCATTAA	12.2 upbm affinity estimate (log intensity, higher = more binding, comparable within an allelic series)
CCCCTCGG	8.89 upbm affinity estimate (log intensity, higher = more binding, comparable within an allelic series)
AGTTAATG	11.7 upbm affinity estimate (log intensity, higher = more binding, comparable within an allelic series)
CCATTAAC	12 upbm affinity estimate (log intensity, higher = more binding, comparable within an allelic series)
